In the library only some 12% were active in any assay of this set; here they are far more common.
G9a inh: inhibitors of human histone lysine methyltransferase G9a. G9a H3K9 monomethylation, AlphaScreen, 2 h. Potency, µM (series often up to 102 µM), for the others: top-dose activity, negative = inhibition, hits mostly inhibitors. 350,000 compounds, 8.8% hits; also: % is scaled to controls: 0 for no effect and ±100 for the full control effect; nearly all actives have a fitted effect of over 75% in size
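AlphaScreen detection with an anti-monomethyl H3K9 antibody quantified product after a 2 h room-temperature reaction containing 500 nM biotinylated H3K9 peptide, 20 µM SAM and 20 nM enzyme, which had been preincubated 15 min with compound.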
HP1b binding inh: HP1-beta chromodomain-methylated histone interaction inhibition; 390,000 compounds, 0.56% hits; Potency, µM (top dose mostly 114 µM), for inactives: at the highest dose activity change, negative = inhibition, usual class: inhibitors; P83916; AlphaScreen HP1-beta / biotin-H3K9me3 peptide binding; also: nearly all actives have a fitted effect of over 70% in size
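AlphaScreen: HP1-beta (50 nM) preformed 30 min with biotin-H3(1-18)K9me3 peptide (50 nM) in PBS pH 7.4, 0.01% Tween-20. Compound added for 30 min at RT, then streptavidin donor/nickel chelate acceptor beads (10 ug/mL) for 30 min.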
BAZ2B block: blocks human BAZ2B | Potency, µM (series often up to 114 µM), without a hit: top-dose activity change, negative = inhibition, hits mostly inhibitors | 360,000 compounds, 4.4% hits | AlphaScreen BAZ2B-H3K14Ac peptide displacement | Q9UIF8; also: % is scaled to controls: 0 for no effect and ±100 for the full control effect; nearly all actives have a fitted effect of over 60% in size
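Inhibition is scored as reduced AlphaScreen emission. The BAZ2B/b-H3(5-23)K14Ac complex (50 nM each) in PBS pH 7.4, 0.01% Tween-20 meets compound (up to 110 uM) for 30 min at RT before bead addition.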
L3MBTL1 block: L3MBTL1 (human) inhibition | Q9Y468 | AlphaScreen L3MBTL1–H3K9me1 peptide binding | Potency, µM (titrated, usually from 57.1 µM), for inactives: at the top dose activity, negative = inhibition, actives largely listed as inhibitors | 230,000 compounds, 0.66% hits | AID 485360; also: % is scaled to controls: 0 for no effect and ±100 for the full control effect; nearly all actives have a fitted effect of over 60% in size
Target sequence (Q9Y468 whole entry, looked up): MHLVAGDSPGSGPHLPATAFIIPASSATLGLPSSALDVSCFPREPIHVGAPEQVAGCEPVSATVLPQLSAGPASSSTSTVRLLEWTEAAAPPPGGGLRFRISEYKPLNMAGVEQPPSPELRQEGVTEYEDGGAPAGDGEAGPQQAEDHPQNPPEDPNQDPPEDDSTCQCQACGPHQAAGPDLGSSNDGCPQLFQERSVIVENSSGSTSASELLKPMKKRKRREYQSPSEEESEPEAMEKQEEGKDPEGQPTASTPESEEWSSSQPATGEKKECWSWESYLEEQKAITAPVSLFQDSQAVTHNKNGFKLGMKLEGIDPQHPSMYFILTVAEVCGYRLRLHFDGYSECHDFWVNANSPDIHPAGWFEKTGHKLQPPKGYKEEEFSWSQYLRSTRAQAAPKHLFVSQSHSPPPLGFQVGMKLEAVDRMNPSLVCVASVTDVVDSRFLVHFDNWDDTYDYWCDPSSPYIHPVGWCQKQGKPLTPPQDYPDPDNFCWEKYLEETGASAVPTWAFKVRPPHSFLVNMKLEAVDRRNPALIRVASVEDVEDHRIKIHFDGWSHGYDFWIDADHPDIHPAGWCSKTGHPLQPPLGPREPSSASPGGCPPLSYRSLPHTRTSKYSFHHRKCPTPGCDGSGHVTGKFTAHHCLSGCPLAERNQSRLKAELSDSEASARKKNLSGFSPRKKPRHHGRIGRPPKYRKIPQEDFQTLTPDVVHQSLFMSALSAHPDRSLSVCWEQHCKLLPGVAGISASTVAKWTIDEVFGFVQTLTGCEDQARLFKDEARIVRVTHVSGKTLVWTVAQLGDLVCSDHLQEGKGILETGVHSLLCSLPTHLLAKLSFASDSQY
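AlphaScreen assay: L3MBTL1 (50 nM final) was preincubated 30 min at room temperature with biotinylated H3(1-15)K9me1 peptide (75 nM final), then 30 min with library compounds; streptavidin donor and nickel chelate acceptor beads (10 ug/mL final) added, 30 min dark.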
JMJD2A Tudor: JMJD2A Tudor domain (human) inhibition; AlphaScreen JMJD2A-Tudor / H3K4me3 peptide binding; 390,000 compounds, 4.4% hits; Potency, µM (top dose mostly 114 µM), for inactives: top-dose activity change, negative = inhibition, hits mostly inhibitors; AID 504339; O75164; also: % is scaled to controls: 0 for no effect and ±100 for the full control effect; nearly all actives have a fitted effect of over 50% in size
Sfp inh: inhibitors of Bacillus subtilis Sfp phosphopantetheinyl transferase. Potency, µM, for inactives: largest response in the series, negative = inhibition, usual class: inhibitors. Q9F4F7. Biochemical Sfp PPTase activity, qHTS. 310,000 compounds, 3.5% hits. AID 1490;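 also: the enzyme is Sfp with the accession as filed and its product quenches rhodamine fluorescence; 0% = enzyme reaction without inhibitor and -100% = no enzyme wells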
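With Hepes-Na pH 7.6 buffer containing 10 mM MgCl2, Sfp (15 nM) modified BHQ-2-YbbR (12.5 uM) using rhodamine-CoA (5 uM). Two reads 30 minutes apart at 525/598 nm yielded each well's rate.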
Numbers without * were called inactive; ? = inconclusive; . = not tested or not shown; [ ] = dose if it differs, or a comment. Calls follow the shape of the dose curve; as a rule, active = well fitted curve in the direction sought with a large enough effect; inconclusive = small, poorly fitted or top-dose-only effect, or another doubt; inactive = no such curve, though single readings can be large; an effect the other way counts as inactive or inconclusive. Potency is read from the fitted curve at half-maximal effect.

SMILES | G9a inh | HP1b binding inh | BAZ2B block | L3MBTL1 block | JMJD2A Tudor | Sfp inh
CCn1c(SCC(=O)Nc2ccc3c(c2)OCCO3)nnc1-c1ccco1 | -40%[12.7 µM] | -1% | 3% | -1% | -17% | 10%
NC(=S)NN=C(c1ccc(Br)cc1)C1CC1 | . | ? | . | . | 0.79µM* | .
CN(CC(=O)Nc1ccccc1N1CCOCC1)S(=O)(=O)c1ccc(F)cc1 | 1%[12.7 µM] | 62% | -9% | 3% | -5% | 11%
COc1cc(/C=C(/C#N)c2nc(-c3cc4ccccc4oc3=O)cs2)cc([N+](=O)[O-])c1O | 3.2µM* | . | ? | -8% | . | 7%
O=C(NCC1CCCO1)C1CCN(C2CCN(CCCC3CCCC3)CC2)CC1 (stereo unspecified) | 2% | 25% | 5% | -10% | -20% | -4%
CSc1ccc(/C=N/NC(=O)COc2ccc(Br)cc2Cl)cc1 | 18% | 30% | 36% | 22% | -7% | ?
COc1cc(C(=O)NCCNC(=O)c2cc(OC)c(C)c(OC)c2)cc(OC)c1C | 32µM* | 23% | -11% | . | -3% | 25%
CCN(C(=O)COC(=O)c1c2c(nc3ccccc13)/C(=C/c1ccccc1)CC(C)C2)C1CCS(=O)(=O)C1 (stereo unspecified) | -15%[59 µM] | 35% | 0% | 7% | -9% | -4%
Cc1c(N=C(N)/N=C(\N)Nc2ccccc2)c(=O)n(-c2ccccc2)n1C | 20%[59 µM] | 7% | 9% | 3% | -13% | -3%
Cc1ccc(NC(=O)C2CCCN(C(=O)c3cnn(-c4ccccc4)c3-n3cccc3)C2)cc1 (stereo unspecified) | -3%[59 µM] | 18% | -1% | . | -28% | .
O=C(O)c1ccc(CSc2nnc(COc3ccccc3)o2)cc1 | 45µM* | 3% | 7% | . | -12% | 3%
CCC1CCCCN1S(=O)(=O)c1ccc(C(=O)Nc2nnc(-c3ccccc3Cl)o2)cc1 (stereo unspecified) | -5%[59 µM] | 46% | 7% | 44% | -18% | 13%
O=C1c2cccc3c([N+](=O)[O-])ccc(c23)C(=O)N1c1nccs1 | ? | 14% | 0% | . | -10% | 15%
Cc1ccc(CNC(=O)[C@H](C)[C@H]2C[C@]2(C)[C@H](NC(=O)OCc2ccccc2)c2ccccc2)c(F)c1F | . | . | . | . | . | 25%
CS/C(=C\[N+](=O)[O-])Nc1ccc(OC(F)(F)F)cc1 | 50µM* | 23% | -32% | -4% | -12% | 15%
O=C(c1cccs1)N1CCN(C2CCN(Cc3ccccc3)CC2)CC1 | 11%[12.7 µM] | 22% | -2% | 16%[11.4 µM] | 6% | 20%
CCCNC(=O)COC(=O)/C=C/c1ccco1 | -38%[59 µM] | 2% | -30% | -11% | -16% | ?
Cc1cccc(Oc2nc3ccccn3c(=O)c2/C=C(\C#N)c2nc3ccccc3s2)c1C | 5.6µM* | 56% | -1%[57.1 µM] | . | 2% | .
COc1ccc(-n2nnnc2CNC(=O)c2ccc(S(=O)(=O)N3CCOCC3)cc2)cc1 | -7%[0.501 µM] | 12% | 7% | -3% | -11% | .
COc1ccc(C)cc1NC(=O)C1CCN(S(=O)(=O)c2c(C)noc2/C=C/c2ccco2)CC1 | -24%[59 µM] | -16% | . | . | -15% | .
COc1ccc(-c2cc(C)no2)cc1S(=O)(=O)NCCc1ccco1 | 7%[0.0925 µM] | -30% | ? | . | 79µM* | 21%
Cc1ccc(NC(=O)C(C)n2nnc3sc4c(c3c2=O)CCCC4)cc1Cl (stereo unspecified) | ? | 42% | -16% | . | -29% | .
CN(Cc1ccc(C(F)(F)F)cc1)C(=O)c1ccc(Oc2ccccc2)cc1 | -2%[2.33 µM] | 96% | 50% | . | 64% | 9%
C/C(=N\NC(N)=S)C1(C)CCCCC1 | 50µM* | -17% | -35% | 2% | 35µM* | ?
O=C(c1ccco1)N1CCc2[nH]nc(-c3ccccc3)c2C1 | 79µM* | 42% | -33% | . | -15% | 11%
SMILES | G9a inh | HP1b binding inh | BAZ2B block | L3MBTL1 block | JMJD2A Tudor | Sfp inh
C=CCSC1=N/C(=C\C=C\c2ccco2)C(=O)S1 | 7.1µM* | 40µM* | 10µM* | 2.8µM* | 45µM* | 56µM*
Clc1ccc(C2=NN(c3ccccc3)C(c3ccco3)C2)cc1 (stereo unspecified) | . | 379% | 14% | 406% | 248% | 28µM*
O=C(NN1C(=O)/C(=C\c2cccnc2)SC1=S)C(c1ccccc1)c1ccccc1 | 32µM* | ? | -29% | -11% | ? | -7%
O=C(c1ccc(Br)o1)N1N=C(c2ccc(Cl)cc2)CC1c1ccco1 (stereo unspecified) | 50µM* | ? | ? | . | ? | 40µM*
Cc1ccc(CNC(=O)Cc2noc3ccccc23)cc1 | 13% | 13% | -1% | -10% | -12% | 4%
Cc1cc(-c2ccccc2)nnc1NCCN1CCOCC1 | -29%[2.33 µM] | 42% | ? | 8% | 79µM* | 11%
COc1ccc(C2=NN(C(=O)CSc3nnc(-c4ccccc4F)o3)C(c3ccco3)C2)cc1 (stereo unspecified) | 45µM* | 2% | -7% | -8% | -16% | -12%
CCOc1ccc(CC(=O)Nc2sc(Cc3ccccc3)c(C)c2C(N)=O)cc1OCC | 5%[2.33 µM] | -17% | ? | -12% | -35% | 20µM*
COc1ccccc1CNC(=O)Cc1ccc(Br)cc1 | 8%[59 µM] | 36% | -8% | -14% | -3% | 3%
O=C(NN=C1CCC(=NNC(=O)c2ccccn2)CC1)c1ccccn1 | . | 33% | 7.9µM* | -28% | 22µM* | -19%
COc1ccccc1N1CCN(/N=C/c2cc(OC)c(OC(C)=O)c(OC)c2)CC1 | 18%[0.501 µM] | 30% | 5% | -7%[2.29 µM] | -17% | 7%
Cc1ccc(-c2nnn(CC(=O)N(c3cccc(F)c3)C(C(=O)NC(C)(C)C)c3ccco3)n2)o1 (stereo unspecified) | 50µM* | 27% | -27% | -10% | -13% | -17%
Cc1cc(C)cc(NC(=O)C2CCCN(c3nnc(C)c4c(C)n(-c5ccccc5)nc34)C2)c1 (stereo unspecified) | 0%[59 µM] | 28% | -10% | . | -1% | .
Cc1ccc(S(=O)(=O)Nc2ccccc2C(O)c2ccccc2)cc1 (stereo unspecified) | 4%[0.501 µM] | 22% | -8% | . | -14% | 8%
COc1cc(/C=C(\C#N)c2nc(-c3cc4ccccc4oc3=O)cs2)ccc1O | ? | -7% | -33% | -14% | -27% | 8%
COC(=O)c1c(-c2ccc(C)cc2)csc1NC(=S)NC(=O)c1ccc(F)cc1 | 79µM* | 13% | -14% | -14% | -29% | -27%
CC1(C)CC(=O)C(CC2=C(O)CC(C)(C)CC2=O)C(=O)C1 | ? | 34% | 10% | 7% | -31% | ?

From PubChem BioAssay
